The sample as a whole holds a higher share of hits than the screen did.
12-LOX inh – Primary qHTS assay for inhibitors of human arachidonate 12S-lipoxygenase (ALOX12): Round 2 | purified 12hLO, xylenol orange hydroperoxide absorbance | Potency, µM (series often up to 108 µM), hits mostly inhibitors | Polyunsaturated fatty acid lipoxygenase ALOX12 (Homo sapiens), P18054 | 1.1% of 580,000 active | AID 1671190, 2021
Target sequence (P18054 whole entry, looked up): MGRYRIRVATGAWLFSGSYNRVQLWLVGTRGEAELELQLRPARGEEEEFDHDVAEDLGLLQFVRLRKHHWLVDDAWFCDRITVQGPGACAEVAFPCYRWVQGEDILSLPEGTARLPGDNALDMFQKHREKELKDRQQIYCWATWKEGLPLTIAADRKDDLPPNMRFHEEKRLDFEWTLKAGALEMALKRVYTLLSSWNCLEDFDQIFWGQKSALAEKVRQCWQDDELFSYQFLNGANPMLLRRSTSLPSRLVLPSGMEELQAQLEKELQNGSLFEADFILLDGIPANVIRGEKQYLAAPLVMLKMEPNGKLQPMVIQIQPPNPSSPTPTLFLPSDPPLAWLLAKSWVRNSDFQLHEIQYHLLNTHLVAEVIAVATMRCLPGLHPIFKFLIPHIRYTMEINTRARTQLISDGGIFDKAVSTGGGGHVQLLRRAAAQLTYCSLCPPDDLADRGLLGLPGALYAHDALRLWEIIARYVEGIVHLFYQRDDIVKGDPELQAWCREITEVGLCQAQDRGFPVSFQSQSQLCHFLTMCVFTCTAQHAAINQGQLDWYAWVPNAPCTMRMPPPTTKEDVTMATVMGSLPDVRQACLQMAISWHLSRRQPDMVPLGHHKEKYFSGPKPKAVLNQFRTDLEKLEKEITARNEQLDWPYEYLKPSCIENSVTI
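Purified human 12hLO (150 nM final) in 25 mM Hepes, 0.01% Triton X-100, pH 7.0 was preincubated 15 min at room temperature with compound. Then 40 uM arachidonic acid was added, 30 min. Hydroperoxide was read by Fe-XO absorbance ratio 573/405 nm.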
IL-1B inflam inh – qHTS for Inhibitors of Inflammasome Signaling: IL-1-beta AlphaLISA Primary Screen. AID 743279, 2014. THP-1 LPS/ATP IL-1B secretion, AlphaLISA, 16 h; stronger effect = lower value. activity change, % at 57.5 µM. 4.7% of 360,000 active; in the data active = activity change below about -50%; inconclusive = mostly about -30% to -49%
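THP-1 cells pretreated 1 hr with compounds (up to 57.5 uM final), then stimulated with LPS (250 ng/mL final) plus ATP (1.25 mM final); secreted IL-1B measured by AlphaLISA after 16 hr, decreased signal indicating inhibition.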
TDP1 cell noCPT – qHTS for Inhibitors of human tyrosyl-DNA phosphodiesterase 1 (TDP1): qHTS in cells in absence of CPT; AID 686978, 2013; 15% of 420,000 active; DT40 Tdp1-/- hTDP1 cells, no CPT, ATP luminescence, 48 h; Potency, µM (highest dose often 46.2 µM), most hits filed as inhibitors; also: nearly all actives have a fitted effect of over 55% in size
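Chicken DT40 Tdp1-/- cells complemented with human TDP1, screened without camptothecin (DMSO vehicle only), 400 cells/well. Compounds pin-transferred, cells incubated at 37 °C for at least 48 hr. Growth read as ATP-dependent luminescence (CellTiter-Glo, 30 min at RT).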
HT1080 IDH1KD tx – qHTS for induction of synthetic lethality in tumor cells producing 2HG: qHTS for the HT-1080-IDH1KD cell line | AID 686971, 2013 | Potency, µM (highest dose often 46.1 µM), usual class: cytotoxic | HT-1080 IDH1 knockdown viability, ATP luminescence, 48 h | 2% of 360,000 active
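HT-1080-IDH1KD cells (IDH1 knocked down), 750/well in RPMI with 5% FBS, treated with compound 48 h at 37 degrees C. Viability by CellTiter-Glo luminescence, normalised to DMSO and no-cell wells; concentration-response curves classed.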
HT1080NT lethal – qHTS for induction of synthetic lethality in tumor cells producing 2HG: qHTS for the HT-1080-NT fibrosarcoma cell line; HT-1080-NT fibrosarcoma viability, CellTiter-Glo ATP luminescence, 48 h; Potency, µM (doses to about 46.1 µM), hits mostly cytotoxic; 1.6% of 360,000 active; AID 686970, 2013;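 also: NT is the 2HG producing partner of a matched IDH1 knockdown line; nearly all actives have a fitted effect of over 55% in size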
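A 48-hour cytotoxicity screen used HT-1080-NT cells plated 2 hours before compound delivery. ATP-based CellTiter-Glo luminescence measured viability, normalized to DMSO and no-cell controls.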
DT40 TDP1 CPT – qHTS for Inhibitors of human tyrosyl-DNA phosphodiesterase 1 (TDP1): qHTS in cells in presence of CPT; 12% of 420,000 active; Potency, µM (doses to about 46.2 µM), actives largely listed as inhibitors; chicken DT40 Tdp1-/-;hTDP1 cells + 20 nM CPT, ATP luminescence, 48 h; also: nearly all actives have a fitted effect of over 55% in size
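Chicken DT40 Tdp1-/- cells stably complemented with human TDP1 were seeded at 400 cells/well in medium containing 20 nM camptothecin, exposed to pin-transferred compounds, and grown at 37 °C for at least 48 hr. Viability was read as ATP luminescence.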
A number is an active result; ! = a repeat was not active; [ ] = remark or other dose. Unless noted, calls follow the shape of the dose curve; as a rule, active = well fitted curve in the direction sought with a large enough effect; inconclusive = small, poorly fitted or top-dose-only effect, or another doubt; inactive = no such curve, though single readings can be large; an effect the other way counts as inactive or inconclusive.

For Cc1ccc(S(=O)(=O)Nc2ccccc2-c2ccccc2NS(=O)(=O)c2ccc(C)cc2)cc1 the results were 12-LOX inh inactive, IL-1B inflam inh inactive, TDP1 cell noCPT inconclusive, HT1080 IDH1KD tx inconclusive, HT1080NT lethal inconclusive and DT40 TDP1 CPT inconclusive.
O=C1NC[C@H](CCCCN2C[C@H](Cc3ccccc3)N(CC3CCCCC3)C(=O)C2=O)N(CCc2ccccc2)C1=O was read as 12-LOX inh inconclusive, IL-1B inflam inh -51, TDP1 cell noCPT inconclusive, HT1080 IDH1KD tx inactive, HT1080NT lethal inactive and DT40 TDP1 CPT inactive.
CCCc1nc(-c2ccc(-c3ccc(Cl)cc3)nc2OC)no1 was read as 12-LOX inh inactive.
COCCOc1ccc(C(=O)N[C@@H]2CN(C(=O)Nc3ccccc3)CCC[C@H]2O)cc1 was read as 12-LOX inh inactive.
`COC(=O)c1ccc2nc(-c3ccccc3)c(Cc3ccccc3OC)n2c1` gave 12-LOX inh inconclusive, IL-1B inflam inh inactive, TDP1 cell noCPT 16µM, HT1080 IDH1KD tx inactive, HT1080NT lethal inactive and DT40 TDP1 CPT 18µM.
For CCn1ncc(C2=NOC(C(=O)NCc3ccc(OC)cc3)C2)c1C (stereo unspecified) the results were 12-LOX inh inactive, IL-1B inflam inh inactive, TDP1 cell noCPT inconclusive, HT1080 IDH1KD tx inconclusive, HT1080NT lethal inconclusive and DT40 TDP1 CPT 16.4µM.
For CC(C)c1ccccc1NC(=O)Nc1ccc2c(c1)OCO2 the results were 12-LOX inh inactive, IL-1B inflam inh inactive, TDP1 cell noCPT inactive, HT1080 IDH1KD tx inactive, HT1080NT lethal inactive and DT40 TDP1 CPT 16.4µM.
For Cc1cccc(NC(=S)NC2CCCC2)n1 the results were 12-LOX inh 45µM, IL-1B inflam inh inactive, TDP1 cell noCPT inconclusive, HT1080 IDH1KD tx inactive, HT1080NT lethal inactive and DT40 TDP1 CPT inconclusive.
Cc1cc(N2CCOCC2)nc2ccc(NC(=O)Nc3ccccc3)cc12 was read as 12-LOX inh inactive.
For Nc1cc(=O)[nH]c(SCC(=O)Nc2cc(S(=O)(=O)N3CCCCC3)ccc2Cl)n1 the results were 12-LOX inh inconclusive, IL-1B inflam inh inactive, TDP1 cell noCPT inactive, HT1080 IDH1KD tx inactive, HT1080NT lethal inactive[9.24 µM] and DT40 TDP1 CPT inactive.
Cc1c(CCOC(=O)C2C3CC4CC(C3)CC2C4)sc[n+]1CC(=O)c1ccc(Br)cc1 (stereo unspecified) was read as 12-LOX inh 40µM!, IL-1B inflam inh -85, TDP1 cell noCPT 18µM, HT1080 IDH1KD tx inconclusive, HT1080NT lethal inconclusive and DT40 TDP1 CPT inconclusive.
CCOC(=O)[C@]12CCCC=C1N(CCC1=CCCCC1)C(=O)[C@H](CC(=O)NCCc1ccccc1OC)C2 was read as 12-LOX inh inactive, IL-1B inflam inh inactive, TDP1 cell noCPT 13µM, HT1080 IDH1KD tx inconclusive, HT1080NT lethal inactive and DT40 TDP1 CPT 13µM.
`O=C1C[C@@H]2CCN(C(=O)Nc3cccc(C(F)(F)F)c3)C[C@@H]2CCN1CCN1CCNC1=O` gave 12-LOX inh inactive.
COc1ccc(-c2noc(C3CCCN(C(=O)c4ccccc4)C3)n2)cc1 (stereo unspecified) was read as 12-LOX inh inactive, IL-1B inflam inh inactive, TDP1 cell noCPT inconclusive, HT1080 IDH1KD tx inactive, HT1080NT lethal inconclusive and DT40 TDP1 CPT inconclusive.
`C[C@@H](CSc1ccc(Br)cc1)CN1CC[C@H](O)CCC1=O` gave 12-LOX inh inactive, IL-1B inflam inh inactive, TDP1 cell noCPT 13µM, HT1080 IDH1KD tx inactive, HT1080NT lethal inactive and DT40 TDP1 CPT 13µM.
